Gal4-VP16 FLuc – VP16 counterscreen qHTS for inhibitors of ROR gamma transcriptional activity; Drosophila S2 Gal4-VP16 UAS-luciferase, luminescence, 20 h; Potency, µM (titrated, usually from 53.6 µM), for inactives: at the highest dose activity, negative = inhibition, hits mostly inhibitors; actives 3.5% (n = 310,000); AID 2546, 2010;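 also: Gal4-VP16 expression switched on by copper sulfate through the metallothionein promoter; % is scaled to controls: 0 for no effect and ±100 for the full control effect; nearly all actives have a fitted effect of over 50% in size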
ELG1 DNA repair – qHTS screen for small molecules that inhibit ELG1-dependent DNA repair in human embryonic kidney (HEK293T) cells expressing luciferase-tagged ELG1; Potency, µM (series often up to 46.1 µM), without a hit: top-dose activity change, negative = inhibition, hits mostly inhibitors; HEK293T ELG1-luciferase reporter, luminescence, 16 h; DNA damage induced by 5-fluorouridine; actives 2.3% (n = 330,000); also: % is scaled to controls: 0 for no effect and ±100 for the full control effect; nearly all actives have a fitted effect of over 55% in size
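Step one: seed 2,000 cells per well. Step two: pin-transfer compound or DMSO alongside 5-fluorouridine. Step three: incubate 16 hr, 37 °C, 5% CO2. Step four: add ONE-Glo, wait 30 min, read luminescence.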
SW480 rereplic – A quantitative high throughput screen for small molecules that induce DNA re-replication in SW480 colon adenocarcinoma cells. SW480 DNA re-replication, Hoechst DNA content imaging, 48 h. Potency, µM (highest dose often 46.1 µM), for the others: at the top dose re-replication activation, hits mostly activators. actives 1.8% (n = 340,000). AID 624297, 2012; also: % of control where 0% means no effect; nearly all actives have a fitted effect of over 55% in size
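SW480 cells exposed to compounds for 48 hr at 37 C, 5% CO2, then Hoechst-stained 40 min. Nuclear DNA content imaged by fluorescence scanning (405 nm excitation, 500-530 nm emission); re-replication scored as increased high-intensity nuclei.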
MCF10A rereplic – A quantitative high throughput screen for small molecules that induce DNA re-replication in MCF 10a normal breast cells; Potency, µM (highest dose often 46.1 µM), inactives show top-dose activity, positive = re-replication, hits mostly activators; MCF 10A DNA re-replication, Hoechst nuclear intensity, 48 h; actives 2.9% (n = 350,000); also: % of control where 0% means no effect; nearly all actives have a fitted effect of over 50% in size
RORgamma inh – qHTS for inhibitors of ROR gamma transcriptional activity. Nuclear receptor ROR-gamma (Mus musculus), P51450. Drosophila S2 Gal4-RORgamma UAS-luciferase reporter, 20 h. Potency, µM (doses to about 53.6 µM), for inactives: at the top dose activity change, negative = inhibition, actives largely listed as inhibitors. actives 5.4% (n = 310,000). AID 2551, 2010; also: % is scaled to controls: 0 for no effect and ±100 for the full control effect; nearly all actives have a fitted effect of over 60% in size
Target sequence (P51450 whole entry, looked up, the tested form may be a part): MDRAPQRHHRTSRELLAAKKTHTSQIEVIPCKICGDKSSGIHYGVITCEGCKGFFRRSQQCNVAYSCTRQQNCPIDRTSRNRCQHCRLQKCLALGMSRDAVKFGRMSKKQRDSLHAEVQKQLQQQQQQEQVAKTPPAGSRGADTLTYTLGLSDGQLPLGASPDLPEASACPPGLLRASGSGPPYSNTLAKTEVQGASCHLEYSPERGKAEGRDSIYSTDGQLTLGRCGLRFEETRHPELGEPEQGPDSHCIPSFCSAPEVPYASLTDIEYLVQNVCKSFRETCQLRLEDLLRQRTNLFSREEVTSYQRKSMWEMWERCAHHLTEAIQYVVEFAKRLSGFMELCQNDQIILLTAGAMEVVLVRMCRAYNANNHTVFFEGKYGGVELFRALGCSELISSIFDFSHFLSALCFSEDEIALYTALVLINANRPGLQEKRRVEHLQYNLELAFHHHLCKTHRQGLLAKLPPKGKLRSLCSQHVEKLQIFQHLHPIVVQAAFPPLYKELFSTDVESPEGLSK
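Drosophila S2 cells stably expressing Gal4-DBD/mouse RORγ fusion under metallothionein promoter plus UAS-luciferase; compound 1 h, then 700 uM CuSO4 induction for 20 h at ambient temperature; inhibition read as reduced luminescence.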
Starred values were filed as active, the others as inactive; ? = inconclusive; . = no result given; [ ] = another dose, or the depositor's remark. Compounds with a hit are over-represented: about 10% of the library has one in this group of screens. Calls follow the shape of the dose curve; as a rule, active = well fitted curve in the direction sought with a large enough effect; inconclusive = small, poorly fitted or top-dose-only effect, or another doubt; inactive = no such curve, though single readings can be large; an effect the other way counts as inactive or inconclusive. Potency is read from the fitted curve at half-maximal effect.

SMILES | Gal4-VP16 FLuc | ELG1 DNA repair | SW480 rereplic | MCF10A rereplic | RORgamma inh
O=C(NCC(c1cccs1)N1CCOCC1)c1ccc(OCc2ccccc2)cc1 (centres undefined) | . | -4.4% | 18.0% | -1.3% | .
S=c1[nH]nc(-c2cccnc2)n1/N=C/c1ccccc1 | -9.2% | ? | -12.5% | 6.9% | ?
O=C(CCN1CCc2ccccc2C(c2ccccc2)C1)c1ccc2c(c1)OCCO2 (centres undefined) | 3.55µM* | 4.9% | ? | 5.17µM* | 4.47µM*
O=C(Nc1cc(Cl)ccc1N1CCOCC1)c1ccco1 | 5.6% | -2.1% | -6.0% | 0.5% | -7.6%
O=C(C1CCN(S(=O)(=O)c2cnc[nH]2)CC1)N1CCN(c2ccc([N+](=O)[O-])cc2)CC1 | -2.4% | 14.7% | ? | 0.2% | 12.4%
O=S(=O)(c1ccc2oc3ccc(S(=O)(=O)N4CCCCC4)cc3c2c1)N1CCCCC1 | -2.1% | ? | 1.7% | 0.2% | 11.9%
COc1ccc2[nH]c3c(c2c1)CCN1C(=O)C(CC(=O)NCC24CC5CC(CC(C5)C2)C4)C[C@H](C(=O)N2CCCCC2)[C@@]31C (some centres undefined) | . | 13µM* | 0.6% | ? | .
COc1ccc(-c2c(C#N)c(N)nc3c2CCC3)cc1 | 20.8% | 7.3% | 20.6µM* | 2.91µM* | 4.8%
CC(C)(C)c1ccc(C(=O)Nc2ncn[nH]2)cc1 | ? | ? | -0.7% | ? | 3.98µM*
Cn1c(NCc2ccco2)nc2c1c(=O)n(Cc1ccc(Cl)cc1)c(=O)n2C | ? | ? | 0.9% | ? | 10.1%
BrC(=C\c1ccccc1)/C=N/Nc1ccc2nncn2n1 | 1.5% | ? | ? | ? | -23.8%
COc1ccc(CCNc2ncnc3cc(OC)c(OC)cc23)cc1OC | -15.9%[10 µM] | 8.2µM* | ? | 10.0% | ?
O=C1CSC2(N1)C1CC3CC(C1)CC2C3 (centres undefined) | 4.3% | 0.0% | -11.7% | 10.3% | -1.4%
CCC(C)NC(=S)NNC(=O)c1ccncc1 (centres undefined) | 12.6µM* | -7.3% | -7.9% | -21.8% | 3.16µM*
COc1ccc2nc(Cl)c(/C=N/Nc3ccccn3)cc2c1 | ? | ? | ? | ? | 11.2µM*
Cc1nc2ccc(NS(=O)(=O)c3ccc4c(c3)OCCO4)cc2s1 | 8.91µM* | ? | 0.2% | 3.5% | ?
S=C(NC1CC1)NC1CCCc2ccccc21 (centres undefined) | ? | -12.9% | -15.5% | ? | 2.24µM*
O=C(CCNS(=O)(=O)c1ccc(Br)cc1)NCc1ccco1 | . | ? | -1.4% | 4.0% | .
OCCCCNCc1ccc(OCc2ccc(Cl)cc2Cl)cc1 | -15.0% | 12.0% | 3.0% | 10.4% | ?
O=C(C1CC(=O)N(c2ccccc2)C1)N1CCN(c2ccccc2)CC1 (centres undefined) | -2.6% | 8.4% | -6.6% | 1.0% | 11.0%
CC1=NN(C(=O)COc2ccccc2C)C(O)(c2ccc(Cl)cc2)C1 (centres undefined) | 7.94µM* | -10.2% | -84.8% | 25.5% | 14.1µM*
Cn1c(=O)[nH]c(=O)c2c1nc(N1CCCCCC1)n2CCCSc1nc2ccccc2o1 | -16.2% | 23.1µM* | -4.2% | -1.4% | -6.2%
Nc1nnc(N)c2ccccc12 | -8.0% | 17.5% | 0.8% | ? | 15.0%
O=C(CN1C(=O)S/C(=C\c2cc(Cl)c(O)c(Cl)c2)C1=O)Nc1ccccc1 | 1.0% | -9.5% | 5.2% | ? | 4.2%[1.91 µM]
COc1ccccc1N(C)S(=O)(=O)c1ccc(C(=O)Nc2ccncc2)cc1 | . | 11.6µM* | -4.7% | ? | .
SMILES | Gal4-VP16 FLuc | ELG1 DNA repair | SW480 rereplic | MCF10A rereplic | RORgamma inh
CCC/C=N/Nc1nc2ccccc2s1 | ? | ? | ? | ? | 11.2µM*
CC(NC(N)=O)C(=O)Nc1ccc(Cl)c(S(=O)(=O)Nc2ccc(Br)cc2)c1 (centres undefined) | 3.16µM* | -15.9% | -41.2%[1.84 µM] | ? | 6.31µM*
CN(c1ccc(F)cc1)S(=O)(=O)c1ccc(Cl)c(C(=O)OCC(=O)NC2CC2)c1 | . | 6.7% | -26.6% | -3.5% | .
O=C(O)c1cccc([N+](=O)[O-])c1 | -1.4% | . | . | . | -15.1%
CCn1c(SCc2ccc(C(=O)Nc3nccs3)cc2)nnc1-c1ccc(N)cc1 | 7.3% | ? | 1.1% | -2.5% | 14.6%
S=c1[nH]nc(-c2cccnc2)n1/N=C/C=C/c1ccccc1 | ? | ? | 0.0% | -1.7% | 4.47µM*
COc1ccc(OCC(=O)N/N=C(\C)CC(=O)Nc2cccc([N+](=O)[O-])c2)cc1 | -1.1% | 6.0% | -62.1% | -0.3% | -25.7%
COc1cc(CNCc2ccccc2)cc(Cl)c1OC | 7.0%[10 µM] | 9.4% | 0.2% | 7.9% | -2.2%
CNC(=S)N/N=C/c1ccc(N(C)C)cc1 | 7.08µM* | ? | -0.3% | ? | 1.58µM*
COc1ccccc1NC(=O)OCC#CCOC(=O)Nc1ccccc1OC | ? | 0.8% | 27.7% | ? | 10.7%
O=S(=O)(NCc1ccccc1)c1ccccc1NCc1ccc(Cl)cc1 | . | 4.0% | -5.5% | 4.5% | .
CCOC(=O)c1ccc(NC(=O)CC2Sc3ncnn3C2=O)cc1 (centres undefined) | 22.4µM* | 6.0% | -1.2% | ? | ?
O=C1c2ccccc2N[C@@H]2C=CC[C@@H]2N1O | . | 1.2% | 25.9µM* | -3.5% | .
CCOC(=O)c1c(OCCO)noc1N | 4.0% | -2.4% | -7.3% | -10.4% | -2.4%
Cc1ccc(CCNC(=O)c2cccc(N3CCCC3=O)c2)cc1 | -0.3% | ? | 1.9% | 2.3% | 5.8%
COc1ccc(S(=O)(=O)N(C)C[C@H]2Oc3c(NC(=O)Nc4c(C)noc4C)cccc3C(=O)N([C@@H](C)CO)C[C@H]2C)cc1 | . | -4.2% | -1.0% | -36.4% | .
Cc1ccc(Nc2nc3ccccc3[nH]2)nc1 | 5.01µM* | ? | 15.6% | 9.9% | 5.01µM*
Cc1ccc(O)c(N=CC2=C(O)c3ccccc3C2=O)c1 | 7.08µM* | ? | ? | ? | 3.98µM*
Cc1cc(Cl)ccc1OCC(=O)NNC(=O)c1cnccn1 | ? | -8.1% | -4.0% | 6.8% | 7.08µM*
Cc1cc(C)n(-c2nc(SCC(=O)O)c3c4c(sc3n2)COC(C)(C)C4)n1 | ? | -0.5% | 10.1% | 5.8% | 7.08µM*
C[C@]12c3[nH]c4ccc(Cl)cc4c3CCN1C(=O)[C@@H](CC(=O)NCc1cccc(C(F)(F)F)c1)C[C@@H]2C(=O)N1CCCCC1 | . | 23.1µM* | ? | ? | .
Cn1nnnc1Sc1ncnc2scc(-c3ccc(Cl)cc3)c12 | . | 16.4µM* | 14.9% | 8.2% | .
O=C1c2ccc(-c3nc4ccccc4o3)cc2C(=O)N1Cc1ccccc1 | . | . | 2.8% | 5.9% | .

Bioassay records from PubChem BioAssay.
